# Reference: PubChem BioAssay (NCATS)
# Values without a mark were called inactive. Inconclusive results are not listed. Where a call stands in place of a potency, no number is given. Calls of active or inactive are those of the source. The call rests on the fitted dose curve; in most records, active means well fitted curve in the direction sought with a large enough effect; inconclusive means small, poorly fitted or top-dose-only effect, or another doubt; inactive means no such curve, though single readings can be large; an effect the other way counts as inactive or inconclusive. Where a SMILES comes first, the peptide text is derived from it. [ ]: non-standard residue; d: D form. pGlu = O=C1CC[C@@H](C(=O)O)N1; Thz = O=C(O)[C@@H]1CSCN1
# Legend:
# [1] = target: Glutathione peroxidase 1 (Homo sapiens) (UniProt P07203); assay: Primary qHTS Assay for Inhibitors of Recombinant Selenoprotein Glutathione Peroxidase 1 (GPX1) (AID 1845191); details: recombinant GPX1, GR-coupled NADPH fluorescence, 15 min; series mostly up to 48.8 µM; further: nearly all actives have a fitted effect of over 65% in size; further: potency means the concentration at half of the fitted maximal effect
# Sequence of Glutathione peroxidase 1 (Homo sapiens) (P07203 whole entry, looked up): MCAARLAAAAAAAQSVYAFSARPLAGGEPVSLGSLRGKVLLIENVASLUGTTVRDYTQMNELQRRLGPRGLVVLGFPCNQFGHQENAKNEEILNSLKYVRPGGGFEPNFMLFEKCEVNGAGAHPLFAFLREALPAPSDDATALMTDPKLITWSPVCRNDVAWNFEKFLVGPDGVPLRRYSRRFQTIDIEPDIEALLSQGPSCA
# Method in brief: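 GR-coupled assay: compounds preincubated 30 min at room temperature with GPX1, then reaction started with CHP; final 10 nM GPX1, 1 mM GSH, 0.5 mM CHP, 0.5 mM NADPH, 100 nM GR, 0.01% BSA, pH 7.5 Tris buffer. NADPH fluorescence (340/450 nm) read at 0 and 15 min.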
# [2] = target: Phospholipid hydroperoxide glutathione peroxidase GPX4 (Homo sapiens) (UniProt P36969); assay: Primary qHTS Assay for Inhibitors of Recombinant Selenoprotein Glutathione Peroxidase 4 (GPX4) (AID 1845192); details: recombinant GPX4, GR-coupled NADPH fluorescence, 15 min; series mostly up to 50 µM; further: nearly all actives have a fitted effect of over 65% in size; further: potency means the concentration at half of the fitted maximal effect
# Sequence of Phospholipid hydroperoxide glutathione peroxidase GPX4 (Homo sapiens) (P36969 whole entry, looked up): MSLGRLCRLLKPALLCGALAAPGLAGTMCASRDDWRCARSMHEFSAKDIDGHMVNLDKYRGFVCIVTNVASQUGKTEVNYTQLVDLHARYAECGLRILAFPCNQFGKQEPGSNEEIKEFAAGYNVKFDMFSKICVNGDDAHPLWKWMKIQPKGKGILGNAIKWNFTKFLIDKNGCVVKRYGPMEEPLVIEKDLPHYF
# Method in brief: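 GR-coupled assay: recombinant GPX4 preincubated 30 min with compound at room temperature; final 200 nM GPX4, 1 mM GSH, 0.5 mM cumene hydroperoxide, 0.5 mM NADPH, 100 nM GR, 0.01% BSA, pH 7.5 Tris. NADPH fluorescence (340/450 nm) read at 0 and 15 min.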
# [3] = target: Luciferin 4-monooxygenase (Photinus pyralis) (UniProt P08659); assay: Primary firefly luciferase (FLuc) qHTS assay for identification of artifact compounds. (AID 1845220); details: purified firefly luciferase, luminescence, 5 min; series mostly up to 54.1 µM; further: nearly all actives have a fitted effect of over 60% in size
# Method in brief: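 Titrated compounds were incubated 15 min at RT, protected from light, with luciferin and ATP at 10 uM; reaction started with 10 nM FLuc, luminescence imaged at 5 min, and concentration-response fitted by Hill equation.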
# [4] = Primary fluorescence-based thiol-reactive (MSTI) qHTS assay for identification of artifact compounds. (AID 1845221); details: MSTI thiol-reactivity probe, 1 h; series mostly up to 53.8 µM;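 further: thiol-reactive compounds lower the probe fluorescence signal; nearly all actives have a fitted effect of over 65% in size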
# Method in brief: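 Probe: MSTI 4 uM, PBS pH 7.4, 2% DMSO. Incubation 1 h, RT, light-protected. Readout fluorescence 525/598 nm.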
# [5] = system: Nanoluciferase (engineered Oplophorus gracilirostris luciferase); assay: Primary Nanoluciferase (NLuc) qHTS assay for identification of artifact compounds. (AID 1845222); details: NLuc-conditioned medium, Nano-Glo luminescence, 5 min; series mostly up to 54.1 µM;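 further: NLuc secreted into diluted conditioned medium of S16 cells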
# Method in brief: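 qHTS format, against NLuc in S16 cell-conditioned medium. Nano-Glo substrate 1:100 was added after 15 min at room temperature. Luminescence was taken after a further 5 min.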
compound,measurement,setting,value
O=C1CC[C@@H](C(=O)N2CSC[C@H]2C(=O)O)N1 ([pGlu]-[Thz]-OH),Potency,[1],inactive
same,Potency,[2],inactive
same,Potency,[3],inactive
same,outcome,[4],inactive
same,Potency,[5],inactive
CC(C(=O)O)c1ccc2c(c1)[nH]c1ccc(Cl)cc12 (stereo not drawn),Potency,[1],inactive
same,Potency,[2],inactive
same,Potency,[3],inactive
same,outcome,[4],inactive
Nc1ncnc2c1ncn2[C@@H]1O[C@H](COP(=O)(O)CP(=O)(O)OP(=O)(O)O)[C@@H](O)[C@H]1O,Potency,[1],inactive
same,Potency,[2],inactive
O=C(O)[C@H](CC(=O)N1C[C@H]2CCCC[C@H]2C1)Cc1ccccc1,Potency,[1],inactive
same,Potency,[2],inactive
same,Potency,[3],inactive
same,outcome,[4],inactive
same,Potency,[5],inactive
Cc1ccc2c(n1)Oc1ccc(C(C)C(=O)OCC(=O)N(C)C)cc1C2 (stereo not drawn),Potency,[1],inactive
same,Potency,[2],inactive
same,outcome,[4],inactive
same,Potency,[5],inactive
NCCSSCCN,Potency,[1],inactive
same,Potency,[2],inactive
COc1ccc2c(c1)CCC1C2CC[C@@]2(C)C1CC[C@@H]2NCCCCCCN1C(=O)CCC1=O (stereo partly drawn),Potency,[1],inactive
same,Potency,[2],inactive
C#CC1(O)CC[C@H]2[C@@H]3CCC4=CCCC[C@@H]4[C@H]3CC[C@@]21C (stereo partly drawn),Potency,[2],inactive
O=C(O)CCCC[C@@H]1CCSS1,Potency,[2],inactive
C[C@H](O)[C@H](O)[C@H]1CNc2nc(N)[nH]c(=O)c2N1,Potency,[1],18 µM (active)
same,Potency,[2],20.2 µM (active)
same,Potency,[3],inactive
same,outcome,[4],inactive
same,Potency,[5],inactive
CC(=O)SCC(CC(=O)c1ccc(C)cc1)C(=O)O (stereo not drawn),Potency,[1],inactive
same,Potency,[2],inactive
same,outcome,[4],inactive
same,Potency,[5],inactive
CC1(C)S[C@@H]2[C@H](NC(=O)[C@H](N)c3ccc(O)cc3)C(=O)N2[C@H]1C(=O)O,Potency,[2],inactive
same,Potency,[3],inactive
same,Potency,[5],inactive
Nc1ccc(O)c(C(=O)O)c1,Potency,[2],inactive
CN1[C@@H]2CC[C@H]1CC(OC(=O)C(CO)c1ccccc1)C2 (stereo partly drawn),Potency,[2],inactive
same,Potency,[3],inactive
same,outcome,[4],inactive
same,Potency,[5],inactive
COc1cc(NC(C)CCCN)c2ncccc2c1 (stereo not drawn),Potency,[2],inactive
O=C(O)[C@H](O)[C@@H](O)[C@H](O)[C@H](O)CO,Potency,[1],inactive
same,Potency,[2],inactive
O=C(O)Cc1cccc(-c2cc(CCCCCCc3ccc(O[C@H]4O[C@H](CO)[C@@H](O)[C@H](O)[C@@H]4O)c(-c4cccc(CC(=O)O)c4)c3)ccc2O[C@H]2O[C@H](CO)[C@@H](O)[C@H](O)[C@@H]2O)c1,"activity, negative = inhibition",[1],-5.05% [at 0.4 µM]
same,"activity change, negative = inhibition",[2],-19% [at 0.409 µM]
same,outcome,[3],inactive [at 0.464 µM]
same,"activity change, negative = thiol reactive",[4],33.1% [at 0.461 µM]
same,"activity, negative = inhibition",[5],3.7% [at 0.464 µM]
CCCCC1C(=O)N(c2ccccc2)N(c2ccc(O)cc2)C1=O (stereo not drawn),Potency,[1],inactive
same,Potency,[2],inactive
